# Screening results: PubChem, National Center for Advancing Translational Sciences (NCATS)
# Compounds with a hit are over-represented: about 4.6% of the library has one in this group of screens.
# TRHR agonist: TRH receptor (human) agonism; P34981; TRHR cells, calcium flux fluo-8, FDSS agonist mode; activation, % at 2 µM; hit rate 0.18% among 360,000; AID 493084; further: 0% is about no effect
# Target sequence (P34981 whole entry, looked up): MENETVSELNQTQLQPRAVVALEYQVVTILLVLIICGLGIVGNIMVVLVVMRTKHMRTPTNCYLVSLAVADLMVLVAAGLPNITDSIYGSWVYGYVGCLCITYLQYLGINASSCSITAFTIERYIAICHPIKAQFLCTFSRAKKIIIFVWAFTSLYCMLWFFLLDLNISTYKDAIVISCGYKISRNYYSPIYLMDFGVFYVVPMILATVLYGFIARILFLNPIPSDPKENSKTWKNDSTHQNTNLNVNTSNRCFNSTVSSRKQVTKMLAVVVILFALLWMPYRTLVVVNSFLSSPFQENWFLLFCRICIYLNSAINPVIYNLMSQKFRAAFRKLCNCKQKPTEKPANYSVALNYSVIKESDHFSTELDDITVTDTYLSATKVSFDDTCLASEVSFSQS
#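 Fluo-8-loaded TRHR cells; 10 s baseline, compound added, kinetic Ca2+ fluorescence read 1/s, agonist mode.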
# D1 antagonist: human D1 dopamine receptor antagonism; P21728; HEK293 TREx D1 cells, calcium flux, dopamine EC80; hits give low values; activity change, negative = inhibition, % at 10 µM; hit rate 3.2% among 360,000; AID 504652; in the data active means activity change below about -30%; further: on the % scale 0 is the no-effect control and ±100 the full control effect
#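 Tetracycline-induced HEK293 Trex D1 cells, force-coupled to calcium, dye-loaded; compounds added and read 180 s, then EC80 dopamine added and calcium flux tracked kinetically another 180 s.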
# D1 PAM: human D1 dopamine receptor positive modulation; HEK293 TREx D1 cells, calcium flux, dopamine EC20 potentiation; hit rate 0.036% among 360,000; P21728; potentiation, % at 10 µM; AID 504651; in the data active means potentiation above about 30%; further: 0% is about no effect
# TRHR PAM: allosteric enhancers of human TRH receptor | P34981 | TRHR cells, fluo-8 calcium fluorescence, EC20 TRH enhancement | enhancement, % at 2 µM | hit rate 0.66% among 360,000 | AID 493056; in the data active means enhancement above about 30%; further: 0% is about no effect
#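 Enhancer read-out: after compound pinning and an initial kinetic agonist-mode read, an EC20 of TRH (10 nM final) was injected and fluo-8 calcium signal (Ex 480/Em 530) followed at 1 s/cycle for 100 cycles in TRHR-expressing cells.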
# D1 agonist: activates the human D1 dopamine receptor; P21728; HEK293 T-REx D1 cells, calcium flux, agonist mode; activation, % at 2 µM; hit rate 1% among 360,000; AID 504660; further: 0% is about no effect
#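 Agonism was scored from calcium flux recorded over 180 s (1 read/s) after pintool compound addition, following a 10-cycle baseline. Cells were inducible force-coupled HEK293 TREx D1, plated overnight at 30 C and loaded with no-wash calcium dye.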
# Active calls of the source: *; . = no result given. Unless noted, no stated cut-off is given here; in the data, active means activation above about 30%; inactive means the rest.
SMILES,TRHR agonist,D1 antagonist,D1 PAM,TRHR PAM,D1 agonist
CCCCNC(=O)c1ccc2c(OCC)n(CCCC)nc2c1,-1,-1,-3,-4,0
Cc1cc(-n2c(C)nc3ccccc3c2=O)ccc1NC(=O)c1cccc([N+](=O)[O-])c1,0,.,3,-1,-3
CCCOc1ccc(C2c3c(-c4ccccc4O)n[nH]c3C(=O)N2CCc2ccccc2)cc1OCC (stereo not given),1,0,2,27,6
Cc1cc(OCC(=O)Nc2nnc(C3CC3)s2)ccc1C(C)C,2,0,-1,36*,3
CCOc1ccc(CN2CCN(c3ncnc4sc5c(c34)CC(C)CC5)CC2)cc1 (stereo not given),0,-33*,-1,1,-2
CC(C)(C)OC(=O)CC12CCCCC1NC(=O)O2 (stereo not given),0,3,4,7,2
COc1cccc(NC(=O)Cc2cccs2)c1,0,-14,-4,-3,4
COc1ccc(N(CC(=O)NCCOc2ccccc2)S(=O)(=O)c2ccc(C)cc2)cc1,0,4,-7,-6,2
Cc1ccc(S(=O)(=O)n2c3ccc(F)cc3c3nc(C)sc32)cc1,0,-31*,-4,0,2
O=C(Nc1ccc(F)c(Cl)c1)C1Cc2ccccc2CN1S(=O)(=O)c1ccc(F)cc1 (stereo not given),2,0,-3,3,6
C/C=C/c1ccc(OCC(=O)Nc2ccc(C(N)=O)cc2)c(OC)c1,-1,-53*,-7,-1,1
Cc1c(Cl)cccc1NC(=O)CSc1sc2c(O)cc(=O)[nH]c2c1C#N,1,-7,0,-3,0
O=C1/C(=C/c2ccncc2)SC(=S)N1C1CCS(=O)(=O)C1 (stereo not given),1,-6,-1,1,1
CNC(=O)/C(C#N)=C\c1ccc(CNS(=O)(=O)c2ccc(Cl)cc2)o1,0,-69*,-4,-3,1
CCN(c1ccccc1)S(=O)(=O)c1ccc(NC(=O)c2cc(=O)c3c(C)cc(C)cc3o2)cc1,1,-2,2,12,2
Fc1ccccc1N1CCN(C2CCN(Cc3c[nH]c4ccccc34)CC2)CC1,-1,-7,-7,3,46*
COc1ccccc1CNC(=O)c1cc2ccc3ccc(C)[nH]c3c2n1,-1,-12,-3,6,3
O=C(Nc1ccccc1N1CCCC1)c1ccccc1F,0,-11,-10,-2,5
O=C(NCc1ccco1)c1csc2c1CCCCC2,-1,-33*,0,-4,1
COc1ccc(CNC(=O)CSc2ncc3c(n2)-c2cc(Cl)ccc2N(Cc2ccccc2)S3(=O)=O)cc1,0,-43*,-8,4,6
Cc1ccccc1CN1CCN(CC(=O)NCCCN2CCN(c3ccc(F)cc3)CC2)C1=O,1,-65*,-12,-11,24
CC(=O)c1ccc(S(=O)(=O)Nc2cccc(-c3ccc4nncn4n3)c2)cc1,0,-37*,-2,3,0
COc1ccccc1-c1noc(-c2ccc(NC3CCCC3)c([N+](=O)[O-])c2)n1,0,-40*,-2,11,1
O=c1[nH]c(SCc2nc3c(cnn3-c3ccccc3)c(=O)[nH]2)nc2ccccc12,1,-9,5,-1,3
Cc1cccc(N(CC(=O)NCCSCc2ccco2)S(=O)(=O)c2ccccc2)c1,-1,-17,-5,4,3
SMILES,TRHR agonist,D1 antagonist,D1 PAM,TRHR PAM,D1 agonist
COc1cc(-c2noc(-c3nnn(-c4ccc(Cl)cc4)c3C)n2)cc(OC)c1OC,0,-33*,0,5,2
Cc1ccc(NC(=O)CCc2ccc(C)o2)c(C)c1,-1,30,0,-3,32*
CN(C)c1ccc(/C=C/C(=O)c2cccc(Br)c2)cc1,148*,-75*,-11,-10,772*
Cc1cccc(-c2nc3scc(CCNC(=O)c4ccccc4Cl)n3n2)c1,0,-21,-1,0,1
O=C(NCCc1c[nH]c2ccccc12)c1cncc(Br)c1,7,-35*,-8,13,10
O=[N+]([O-])c1cc(-c2nc(-c3ccccc3)no2)ccc1N1CCOCC1,-1,-18,-3,-3,-2
